Measured values reported in the supplement of paper PMC3334620.
Whole data set: some 33,000 sequences, median “E-score (-0.5 to 0.5)” near -0.053, cut for the highest 2% near 0.37. The sample as a whole holds a higher share of the highest values than the screen did.

These sequences were tested against Hap1 (UniProt P0CE41) (assay: PBM E-score (8-mer binding enrichment) (E-score (-0.5 to 0.5)); higher = stronger / more preferred TF binding). Settings: protein concentration: 200 nM; construct: GST-DNA-binding domain.
Procedure, shortened: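 Detection of bound protein used fluorescent anti-GST, with scans normalised by masliner. The proteins were GST-tagged yeast transcription factors applied at about 100-200 nM to universal all-10-mer Agilent arrays made double-stranded by primer extension. Each ungapped eight-base word, pooled with its reverse complement, was scored with an E-score from the Universal PBM Analysis Suite.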

Sequence of UniProt P0CE41 (P0CE41 whole entry, the tested form may be a part): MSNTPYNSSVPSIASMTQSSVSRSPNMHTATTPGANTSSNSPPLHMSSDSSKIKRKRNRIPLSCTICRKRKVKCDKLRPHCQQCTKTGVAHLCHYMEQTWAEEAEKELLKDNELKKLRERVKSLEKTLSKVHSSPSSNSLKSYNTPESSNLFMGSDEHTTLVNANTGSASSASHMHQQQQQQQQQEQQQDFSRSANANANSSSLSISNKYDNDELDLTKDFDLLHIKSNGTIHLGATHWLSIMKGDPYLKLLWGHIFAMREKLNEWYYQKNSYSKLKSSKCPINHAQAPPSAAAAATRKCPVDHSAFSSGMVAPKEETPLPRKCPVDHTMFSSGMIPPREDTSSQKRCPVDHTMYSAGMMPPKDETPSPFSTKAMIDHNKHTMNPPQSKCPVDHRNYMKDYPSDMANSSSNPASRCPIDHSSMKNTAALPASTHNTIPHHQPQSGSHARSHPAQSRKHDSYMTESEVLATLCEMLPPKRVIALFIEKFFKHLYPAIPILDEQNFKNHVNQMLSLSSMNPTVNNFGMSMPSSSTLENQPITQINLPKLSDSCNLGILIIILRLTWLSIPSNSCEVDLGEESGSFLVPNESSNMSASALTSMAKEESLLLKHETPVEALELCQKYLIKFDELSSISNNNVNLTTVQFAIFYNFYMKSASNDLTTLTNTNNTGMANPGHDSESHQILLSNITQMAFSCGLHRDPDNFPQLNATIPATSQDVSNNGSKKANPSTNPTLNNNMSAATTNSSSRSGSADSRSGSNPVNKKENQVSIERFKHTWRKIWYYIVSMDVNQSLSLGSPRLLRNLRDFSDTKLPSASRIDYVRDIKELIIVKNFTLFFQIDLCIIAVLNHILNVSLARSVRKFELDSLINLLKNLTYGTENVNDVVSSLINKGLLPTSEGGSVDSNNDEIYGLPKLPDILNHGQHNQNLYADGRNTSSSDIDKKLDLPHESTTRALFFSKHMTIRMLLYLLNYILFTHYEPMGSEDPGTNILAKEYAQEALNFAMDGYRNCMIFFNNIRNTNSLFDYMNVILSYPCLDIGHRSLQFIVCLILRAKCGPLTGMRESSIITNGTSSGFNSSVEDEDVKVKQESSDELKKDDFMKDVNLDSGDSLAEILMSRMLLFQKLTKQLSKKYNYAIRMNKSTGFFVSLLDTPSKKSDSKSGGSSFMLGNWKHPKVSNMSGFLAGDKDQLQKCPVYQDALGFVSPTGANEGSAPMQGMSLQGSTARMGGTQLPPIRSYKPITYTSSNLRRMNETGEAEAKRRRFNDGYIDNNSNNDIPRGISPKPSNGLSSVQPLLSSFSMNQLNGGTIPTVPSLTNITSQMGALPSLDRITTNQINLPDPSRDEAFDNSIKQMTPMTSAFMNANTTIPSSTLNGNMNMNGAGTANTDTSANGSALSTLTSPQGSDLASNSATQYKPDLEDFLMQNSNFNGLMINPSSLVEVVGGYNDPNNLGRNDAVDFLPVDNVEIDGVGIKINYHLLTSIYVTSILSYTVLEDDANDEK

Sequence | PBM E-score
ATCGCCGA | 0.445
ACCCGGAA | 0.346
GATCAGCC | -0.11
AGGCTCAT | -0.159
CATCGGAG | 0.292
AAGCGGAG | -0.0297
AACCGGGA | 0.193
CGTACGAG | 0.0155
GGGGCCGA | 0.233
CTAGCGTC | -0.0893
CGTCCGTC | 0.234
CCGGCCTC | 0.182
ATAACTCG | 0.205
AGGCCACC | -0.0824
GTACGGTA | 0.0448
GCTCGAGC | 0.0114
TAAAGCAA | -0.0198
AAGGGGGA | -0.179
AGGCCGGC | 0.271
ACTCCGTC | 0.3
AACTTCTG | -0.205
AGAGTTAC | -0.312

Sequence | PBM E-score
CTTTCGGA | 0.399
ATGGTGTG | -0.303
GACGGAAC | 0.174
ACCGGACT | 0.408
GTTCCTGA | -0.242
AGAATTAC | 0.0991
CGACCTAA | 0.161
CCGGCCAG | 0.351
CATATGGG | 0.0423
CGATATCC | 0.375
CTGTCCGA | 0.317
AGCTCCAA | -0.276
CGCCGCCG | 0.276
AGTTATCC | 0.106
AATTGCAG | -0.0487
ATGTGGAC | -0.149
ATCGGCGG | 0.408
CCTCGGAG | 0.394
ACGGGCCA | 0.226
ACGGTATA | 0.0727
CAAATAAG | 0.0685
ACCGGGAA | 0.35

Sequence | PBM E-score
AGATGAAC | -0.115
GACGGAAA | 0.314
AGAGAACG | -0.258
ACTGAAGG | -0.129
CGCCGGAA | 0.357
CTTCAAGA | -0.235
GATCCGAA | 0.379
CGCCATCC | -0.00934
AGATCCGG | 0.384
AAACGCCA | 0.0524
CTCCGACC | 0.359
AGGGTTAA | -0.259
TAGTCCGA | 0.42
ATTTCGGC | 0.326
GGTCCGGA | 0.44
CTAACGGC | 0.184
CGCCGAAC | 0.344
CGACTTAA | -0.169
CGTCCGAA | 0.394
CTATCGTC | -0.0802
GATCCGTA | 0.225
TAGGACCA | -0.0211

Sequence | PBM E-score
ATTTTCGA | -0.0541
ACGATAGA | -0.099
CTCGGACA | 0.415
GACCCGTC | 0.0739
ACCGCAAT | 0.239
CTGCAGAC | -0.128
GGGGTTAA | 0.386
ACGATAAG | 0.245
CCGTTCCA | 0.172
GGGTGGAC | 0.132
ATCCCCCG | 0.366
ACCGATGA | 0.223
ATTGTCCA | -0.128
GCTCCGAA | 0.367
ACATTCCC | 0.0549
AGGAAGTA | 0.0541
GGATCGAA | 0.168
CGGACATC | 0.365
GGGGAATA | 0.107
GACGATAC | 0.0839
CTTCGACA | -0.309
